According to PubChem BioAssay AID709 (SRMLSC, 2007):
Hit rate of the full screen: of about 65,000 compounds, about 3,600 (5.5%) were called active. Shown is part of a subset that was picked to be rich in actives. Values without a mark were called inactive.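 How the source made its calls: active means at 10 µM, mean starting fluorescence two-fold or more over control wells; inactive means the rest.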

Assay: intrinsic fluorescence of library compounds, ex339/em460 – biochemical, MLSMR library, data from DPM-DC assay, artefact control, profiling panel (AID 709);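 further: signal is the first read of a kinetic run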
Conditions: compound autofluorescence, ex339/em460 nm, NADH buffer; at 10 µM; stronger effect = higher value; 1 = no-compound wells, NADH background
Compound `Cc1ccc(S(=O)(=O)N2CCC(C(=O)N[C@@H](C)C(=O)NCCc3ccccc3)CC2)cc1` has a fluorescence fold increase of 1.11. For `COc1ccccc1Nc1ncnc2c1oc1ccccc12`, the fluorescence fold increase was 1.7. Work on `COc1cc(C2C(C(=O)c3ccc(C)o3)=C(O)C(=O)N2Cc2cccnc2)ccc1O` (configuration not stated) yielded a fluorescence fold increase of 1.02. `Cc1ccc(C)c(NC(=O)C2CCCN2C(=O)OC(C)(C)C)c1` (configuration not stated) showed a fluorescence fold increase of 1.17. `CCN(CC(=O)NC(C)C)C(=O)CCNC(=O)c1ccc(Cl)cc1` gave a fluorescence fold increase of 1.13. `O=S(=O)(NCCNS(=O)(=O)c1ccccc1)c1ccccc1` showed a fluorescence fold increase of 1.04. With `Cc1ccc(Oc2nc3ccccc3n3c(C)nnc23)cc1` the fluorescence fold increase was 1.08. Work on `Cn1c(=O)c2c(nc(CN3CCOCC3)n2Cc2ccccc2)n(C)c1=O` yielded a fluorescence fold increase of 1.04. `Cc1c(C(=O)OCc2cc(=O)n3cc(Br)ccc3n2)oc2ccccc12` gave a fluorescence fold increase of 1.07. In the case of `CN(c1ccc(C(=O)N2CCc3ccccc3C2)cc1)S(C)(=O)=O`, the fluorescence fold increase is reported as 1.11. For `Nc1nonc1-c1noc(-c2ccc(Br)o2)n1`, the fluorescence fold increase was 1.07. In the case of `CCn1nc(NC(=O)c2ccco2)c2cc3ccc(C)cc3nc21`, the fluorescence fold increase is reported as 3.62 (active). Work on `CCOC(=O)CSc1nc2c(c(=O)n(Cc3ccccc3Cl)c(=O)n2C)n1C` yielded a fluorescence fold increase of 1.06. In the case of `O=C(CCN1C(=O)c2ccccc2C1=O)NCCN1CCOCC1`, the fluorescence fold increase is reported as 1.02. For `CCOc1ccc2nc(NC(=O)CSc3nc4c(c(=O)n(C)c(=O)n4C)n3CC)sc2c1`, the fluorescence fold increase was 1.12. With `Cc1cc(C)c2c(n1)nn1c(-n3ccnc3)cc(C)nc21` the fluorescence fold increase was 3.27 (active). Compound `C=CCNC(=O)c1ccc(C)c(Br)c1` has a fluorescence fold increase of 1.08. In the case of `CCOC(=O)c1c(NC(=O)c2ccc(Br)o2)sc2c1CCCC2`, the fluorescence fold increase is reported as 2.17 (active). Compound `Cc1nn(Cc2ccccc2)c(Cl)c1C(=O)OC1CCOC1=O` (configuration not stated) has a fluorescence fold increase of 1.07. For `CCOC(=O)c1[nH]cnc1C(=O)NC1CCCCC1`, the fluorescence fold increase was 1.07. In the case of `O=C(CSc1nc2c(cnn2-c2ccc(F)cc2)c(=O)[nH]1)N1CCCCCC1`, the fluorescence fold increase is reported as 1.11. In the case of `CCOC(=O)CCc1c(C)c2ccc(OCc3nn[nH]n3)c(C)c2oc1=O`, the fluorescence fold increase is reported as 3.81 (active). For `CCOC(=O)c1cc(-c2ccc(Cl)s2)nc2c1c(C)nn2C`, the fluorescence fold increase was 3.19 (active). With `O=C(N1CCOCC1)N(Cc1ccccc1)c1ccccn1` the fluorescence fold increase was 1.08. `Cc1nc(N2CCN(c3ncccn3)CC2)c2oc3ccccc3c2n1` showed a fluorescence fold increase of 1.16. Compound `Cc1ccc(C(=O)N2CCCCCC2)cc1Br` has a fluorescence fold increase of 1.08. With `O=C1CC2(CCCCC2)Oc2ccc(OCC(=O)N3CCOCC3)cc21` the fluorescence fold increase was 5.15 (active). Work on `Cc1ccc(C(=O)OCC(=O)NCc2ccc3c(c2)OCO3)s1` yielded a fluorescence fold increase of 0.99. For `CCOC(=O)CSC1=C(C#N)C(c2sccc2C)CC(=O)N1` (configuration not stated), the fluorescence fold increase was 1.13. `Cc1ccccc1NC(=O)c1ccccc1` showed a fluorescence fold increase of 1.09. Compound `O=C(O)C1CCN1C1CCCCC1` (configuration not stated) has a fluorescence fold increase of 0.88. `CCOC(=O)c1sc(NC(=O)C(CC)Sc2nccn2C)nc1C` (configuration not stated) showed a fluorescence fold increase of 1.08. In the case of `C=CCn1c(N)c(S(=O)(=O)c2cccs2)c2nc3ccccc3nc21`, the fluorescence fold increase is reported as 3.9 (active). In the case of `CCOC(=O)c1nc(-c2ccc3c(c2)OCO3)[nH]c1C`, the fluorescence fold increase is reported as 1.4. Work on `Cc1nc2nc(COc3ccccc3)[nH]n2c(=O)c1C` yielded a fluorescence fold increase of 1.17. `O=C(COc1ccccc1)NCc1ccc2c(c1)OCO2` gave a fluorescence fold increase of 1.08. Work on `C=C(C)c1cccc(C(C)(C)NC(=O)N2CCN(c3ncccn3)CC2)c1` yielded a fluorescence fold increase of 1.1. Compound `Cc1ccc(Cn2ccc(NC(=O)c3cc(C(C)C)on3)n2)cc1` has a fluorescence fold increase of 1.08. `Cc1ccc(C(=O)NCCNS(=O)(=O)c2ccccc2)cc1` showed a fluorescence fold increase of 1.02. In the case of `O=C(COC(=O)c1ccc(Oc2ccccc2)cc1)Nc1nnc(-c2ccccc2)o1`, the fluorescence fold increase is reported as 1.19. Compound `CCNCc1cc2cc(C)ccc2[nH]c1=O` has a fluorescence fold increase of 1.39. Work on `COc1cc2ccccc2cc1C(=O)Nc1ccc(S(=O)(=O)Nc2cc(C)on2)cc1` yielded a fluorescence fold increase of 1.32. For `CCOC(=O)N1CCN(C(=O)c2cc3c(ccc4ccccc43)oc2=O)CC1`, the fluorescence fold increase was 3.93 (active). `COc1cccc(-c2nc3cc(C)ccc3o2)c1` showed a fluorescence fold increase of 1.2. In the case of `CCc1c(C)nc(N2CCN(Cc3ccccc3)CC2)[nH]c1=O`, the fluorescence fold increase is reported as 1.06. For `CCOc1ccc(S(=O)(=O)n2ccnc2)c2ccccc12`, the fluorescence fold increase was 1.04. With `O=C(CN1C(=O)C2C3C=CC(C3)C2C1=O)NCCc1ccccc1Cl` (configuration not stated) the fluorescence fold increase was 1.05. Compound `CCOc1cc(C(=S)N2CCOCC2)ccc1O` has a fluorescence fold increase of 1.04. `COC(=O)c1ccc(OC(=O)c2nn(C)cc2Cl)c(OC)c1` showed a fluorescence fold increase of 1.11. Compound `COc1cccc(N2CCN(C3CC(=O)N(c4ccc(Cl)cc4)C3=O)CC2)c1` (configuration not stated) has a fluorescence fold increase of 1.12. `COc1ccc(C(=O)Nc2cccnc2)cc1C(=O)Nc1cccnc1` gave a fluorescence fold increase of 1.05. For `Cc1nc(NC(=O)C23CCC(C)(C(=O)O2)C3(C)C)sc1C` (configuration not stated), the fluorescence fold increase was 1.02. Work on `CC(=O)c1cc(-c2ccccc2)[nH]c1N1CCCC1` yielded a fluorescence fold increase of 1.05. `COc1ccc(-c2ccnc(SCC(=O)N3CCOCC3)n2)cc1` showed a fluorescence fold increase of 1.54. With `COCCn1nnnc1CN1CCC(NC(=O)Nc2cccc(OC)c2)CC1` the fluorescence fold increase was 1.05. `O=C1CCCc2c1[nH]c1ccc(Br)cc21` gave a fluorescence fold increase of 1.13. With `COc1ccc(CC(=O)Nc2ccc(-c3nnc(-c4ccccc4)o3)cc2)cc1` the fluorescence fold increase was 2.23 (active). Work on `COc1ccccc1N1CCN(C(=O)c2cn(-c3ccccc3)nc2-c2cccnc2)CC1` yielded a fluorescence fold increase of 1.12. `Cc1ccc(NC(=O)c2nc[nH]c2C(=O)N2CCCCC2)c(C(=O)c2ccccc2)c1` gave a fluorescence fold increase of 1.13. `Cn1c(CCN2CCCCCC2)nc2cc(NC(=O)Nc3ccccc3)ccc21` showed a fluorescence fold increase of 1.24. `CC(C)n1c(C(O)c2ccccc2)nc2ccccc21` (configuration not stated) gave a fluorescence fold increase of 1.13. Compound `CCCOP(=O)(c1ccc(N(C)C)cc1)C(O)c1cc(OC)c(OC)c(OC)c1` (configuration not stated) has a fluorescence fold increase of 1.13. With `CC1CCc2c(sc(NC(=O)c3ccc(Cn4cc(Br)cn4)o3)c2C(N)=O)C1` (configuration not stated) the fluorescence fold increase was 3.78 (active). In the case of `c1ccc(-c2cn3cccnc3n2)cc1`, the fluorescence fold increase is reported as 2.51 (active). `Cc1ccc2cccc(S(=O)(=O)N3CCN(c4ccccc4F)CC3)c2n1` gave a fluorescence fold increase of 1.14. `COc1ccc(CCn2c(=N)c(C(=O)NCc3ccco3)cc3c(=O)n4cccc(C)c4nc32)cc1` showed a fluorescence fold increase of 1.64. `COc1ccc(C(=O)NCCc2ccc(S(N)(=O)=O)cc2)cc1OC` gave a fluorescence fold increase of 1.15. `CC(C)C(C(=O)NC1CCCCC1)N(CC1CCCO1)C(=O)CNS(=O)(=O)c1ccc(F)cc1` (configuration not stated) gave a fluorescence fold increase of 1.11. In the case of `Cc1nc2c(-c3ccccc3)c(C)[nH]n2c(=O)c1Cl`, the fluorescence fold increase is reported as 2.16 (active). For `COc1ccc(OC)c(C(=O)CSc2nnc(-c3cccs3)o2)c1`, the fluorescence fold increase was 3.64 (active). For `CCN1CCCC1CNc1ncnc2c1[nH]c1ccc(F)cc12` (configuration not stated), the fluorescence fold increase was 3.05 (active). Compound `CCC1(C)N(O)C(C)(C)C(c2ccc(OC)cc2)=[N+]1[O-]` (configuration not stated) has a fluorescence fold increase of 1.08. With `CN(c1nc2ccccc2n2c(-c3ccco3)nnc12)S(=O)(=O)c1ccccc1` the fluorescence fold increase was 2.86 (active). For `O=C(CCn1c(=S)[nH]c2ccccc2c1=O)NCCCN1CCCC1=O`, the fluorescence fold increase was 0.98. Work on `O=C(CSc1nnc(-c2ccc(NS(=O)(=O)c3ccccc3)cc2)o1)NCC1CCCO1` (configuration not stated) yielded a fluorescence fold increase of 1.01. Work on `O=C(CSc1nc(-c2ccco2)cc(C(F)(F)F)n1)NCc1cccs1` yielded a fluorescence fold increase of 1.14. Work on `Cn1c(=NC(=O)c2ccco2)sc2cccc(F)c21` yielded a fluorescence fold increase of 1.85. For `CCC(c1nnnn1Cc1ccccc1)N(Cc1cc2cc(OC)ccc2[nH]c1=O)CC1CCCO1` (configuration not stated), the fluorescence fold increase was 1.46. Compound `Cn1c(C(=O)NCCCN2CCCCC2)cc2sccc21` has a fluorescence fold increase of 1.19. For `COCCCn1c(CCC(=O)O)ccc1-c1ccc(F)cc1`, the fluorescence fold increase was 3.84 (active). With `O=C(NCc1ccccn1)Nc1ccc(F)cc1` the fluorescence fold increase was 1.14. In the case of `Cc1ccc(N2CCN(S(=O)(=O)N(C)C)CC2)cc1Cl`, the fluorescence fold increase is reported as 1.11. Work on `CC(C)Cc1nc(N2CCOCC2)c(C#N)c2c1CCC2` yielded a fluorescence fold increase of 1.97. With `CCCNc1ncnc2sc(C)c(C)c12` the fluorescence fold increase was 1.15. In the case of `COC(=O)COc1ccc(S(=O)(=O)Nc2ccc(NC(C)=O)cc2)cc1`, the fluorescence fold increase is reported as 1.1. For `CCc1nnc(NC(=O)c2cccs2)s1`, the fluorescence fold increase was 1. `O=C(Nc1ccncc1)c1cc2ccccc2o1` gave a fluorescence fold increase of 1.02. For `Cc1cc(C(F)(F)F)nn1-c1nc(-c2ccco2)cc(C(F)(F)F)n1`, the fluorescence fold increase was 2.81 (active). `CC(=O)O[C@]1(C(C)=O)CC[C@H]2[C@@H]3C=C(C)C4=CC(=O)CC[C@]4(C)[C@H]3CC[C@@]21C` gave a fluorescence fold increase of 1. In the case of `CCOC(=O)c1cc2cc(C)ccc2[nH]1`, the fluorescence fold increase is reported as 1.67. For `CCc1c(C)sc(NC(=O)c2ccc(Br)o2)c1C(=O)OC`, the fluorescence fold increase was 2.8 (active). In the case of `COc1ccc(N2C(=O)c3cccc4cccc(c34)C2=O)nn1`, the fluorescence fold increase is reported as 1.57. `Cc1ccc(C(=O)CS(C)(=O)=O)cc1` gave a fluorescence fold increase of 1.35. Compound `CCOC(=O)c1cc(NC(=O)SCC(=O)O)c(C)nc1C` has a fluorescence fold increase of 1.15. For `CC12CN3CC(C)(CN(C1)C3c1ccc(Cl)cc1Cl)C2=O` (configuration not stated), the fluorescence fold increase was 1.04. In the case of `Cc1cccc(N2CC(C)Cn3c2nc2c3c(=O)n(CC(=O)OCc3ccccc3)c(=O)n2C)c1` (configuration not stated), the fluorescence fold increase is reported as 1.1. Work on `CC1(C)C(=O)Nc2ccccc2N1C(=O)COC(=O)Cn1cnc2ccccc2c1=O` yielded a fluorescence fold increase of 1.03. In the case of `O=C(CC(NCCN1CCOCC1)C(=O)O)Nc1cccc(Cl)c1` (configuration not stated), the fluorescence fold increase is reported as 1.1. Compound `O=C(O)C1CCN(S(=O)(=O)N2CCOCC2)CC1` has a fluorescence fold increase of 1.1. With `COc1ccc(S(=O)(=O)N2CCCC2)c(C)c1C` the fluorescence fold increase was 1.06. Compound `COc1ccccc1Oc1ccc(S(=O)(=O)Nc2cccnc2)cc1` has a fluorescence fold increase of 1.1. In the case of `CC1CCN(C(=O)CSc2ccc3nnc(-c4cccc(F)c4)n3n2)CC1`, the fluorescence fold increase is reported as 1.4.
